Hit rate of the full screen: of about 330,000 compounds, about 1,900 (0.58%) were called active. Inconclusive results (about 4%) are left out. These entries were drawn from the full list. Entries with a potency or affinity are not part of this list. Values without a mark were called inactive. Cut-off read from the data, not from the text of the source: inconclusive = inhibition above about 70% without an active follow-up result; inactive = below that.
Test: M. tuberculosis growth inhibition, HTS (AID 449762);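 note: bacterial growth assessed after seven days of incubation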
Settings: M. tuberculosis H37Rv growth inhibition, 7H9 media; at 25 µM; stronger effect = higher value

Row | SMILES | inhibition [%]
1 | CCc1[nH]nc(C(=O)N2CCCC(C(=O)c3cccc(OC(C)C)c3)C2)c1C (centres undefined) | 8.32
2 | CCOC(=O)Cn1nc(-c2ccc(C)cc2)ccc1=O | -1.62
3 | COC(=O)c1ccc(C(=O)OC)c(NC(=O)CSc2ccccn2)c1 | 45
4 | CCOC(=O)c1ccccc1NC(=O)CSc1cccc[n+]1[O-] | -5.24
5 | Cc1c(Cl)cccc1NC(=O)CCN1CCN(C)CC1 | -6.21
6 | O=C(NCCc1ccccc1)c1c(O)c2cccc3c2n(c1=O)CC3 | -1.91
7 | CCCCN(C(=O)NC(=O)Nc1ccc(C)cn1)S(C)(=O)=O | -2
8 | CC1CCN(CCCn2c(SCC(=O)Nc3ccccc3Cl)nc3ccccc3c2=O)CC1 | 6.66
9 | Cc1ccc(NC(=O)CSc2nc3ccccc3c(=O)n2CCCN2CCCCC2)cc1C | 24.1
10 | Cc1ccccc1N(Cc1cc(=O)[nH]c2ccccc12)C(=O)C(C)C | -1.51
11 | C#CCCC/C(=C\C(=O)N(C)[C@H](C(=O)N(C)[C@H](C(=O)N(C)[C@H](C(=O)N(C)[C@H](C(N)=O)C(C)C)C(C)C)C(C)C)C(C)C)OC | 2.88
12 | Cc1cccc([C@@H]2[C@@H]3C(=O)N(Cc4ccccc4)C(=O)[C@@H]3[C@]3(Cc4ccccc4)C(=O)N(c4cccc(Cl)c4)C(=O)N23)c1 | 12.6
13 | Cc1cc(Cn2nc(C(=O)NCc3cccc(Br)c3)cc2-c2ccccc2)on1 | 25.4
14 | CN(C)C(=O)C1C2NC(=S)N(c3cccc(Cl)c3)C1(C)Oc1ccc(Cl)cc12 (centres undefined) | -0.86
15 | Cc1ccc(N2C(=S)NC3c4cc(Cl)ccc4OC2(C)C3C(=O)N(C)C)cc1 (centres undefined) | 0.53
16 | CSc1cccc(CN2CCN(CCC(C)C)C(CCO)C2)c1 (centres undefined) | -6.35
17 | COc1ccc(NC(=O)c2cn(CCC#N)nc2-c2ccccc2)cc1 | 1.76
18 | Cc1nc(C)c(C(=O)N(c2ccc(F)cc2)C(C(=O)NCC2CCCO2)c2ccccc2)s1 (centres undefined) | 6.83
19 | Cc1onc(C(=O)N2CCN(Cc3ccccc3)CC2)c1[N+](=O)[O-] | 3.07
20 | CC(=N\NC(=O)c1ccccc1)/C(=N/O)C(=O)Nc1ccccc1 | 19.5
21 | O=C1C(c2c(O)[nH]c3ccccc23)=Nc2ccccc21 | 26.2
22 | O=C1C(C2=C(O)c3ccccc3C2=O)=Nc2ccccc21 | -18.6
23 | O=C(CCCn1c(=O)[nH]c2cc(Cl)ccc2c1=O)NCCCN1CCCC1=O | 1.6
24 | C=CCn1c(SC)nnc1-c1ccc2ncccc2c1 | 0.53

Row | SMILES | inhibition [%]
25 | COc1ccc(NC(=O)c2ccc(COc3ccccc3Br)o2)cc1OC | 55.9
26 | COc1ccccc1OCc1ccc(C(=O)Nc2cc(OC)c(OC)c(OC)c2)o1 | 1.45
27 | O=C1CC2(CCCCC2)Oc2ccccc21 | 2.84
28 | O=C(NCC1CC1)c1ccc(Oc2cc(Cl)cc(Cl)c2)o1 | 8.88
29 | Fc1ccc(/C=C\c2nccc3c2[nH]c2ccccc23)cc1 | 3.87
30 | N#Cc1ccc(/C=C\c2nccc3c2[nH]c2ccccc23)cc1 | 23.4
31 | CCCn1c(SCC(=O)N2CCCc3ccccc32)nnc1-c1ccco1 | -5.68
32 | CCOC(=O)c1nc(C)c(C(C)=O)s1 | -0.23
33 | C=CCN(C/C(=N\O)c1sc(C(=O)OCC)nc1C)c1cccc(Br)c1 | 62.6
34 | CCOC(=O)c1c(C)[nH]c(C(=O)OCC(=O)NCc2ccc(F)cc2)c1C | -3.74
35 | COc1ccc(Nc2nc(-c3sc(C)nc3C)cs2)cc1 | 11.6
36 | COc1ccc(OC)c(Nc2nc(-c3sc(N)nc3C)cs2)c1 | 65.1
37 | CCNC(=O)N(CCOC)CC1CCCN(C2Cc3ccccc3C2)C1 (centres undefined) | -1.33
38 | Cc1cccc(CCNS(=O)(=O)c2ccc(S(=O)(=O)N3CCC(C)CC3)cc2)c1 | -1.34
39 | O=C1C(=C(O)c2ccccc2)C(=O)c2ccccc21 | 4.16
40 | COC1=C(c2ccccc2)C(=O)c2ccccc2C1=O | 5.34
41 | CC(=O)Nc1ccc(S(=O)(=O)NC2(C(F)(F)F)NC(=O)N(c3ccccc3F)C2=O)cc1 (centres undefined) | -8.69
42 | Cc1cc(OCCCCOc2ccc(S(N)(=O)=O)c(C)c2)ccc1S(N)(=O)=O | 20.1
43 | CCOc1ccc2c(c1)C(=O)c1cc(OCC(=O)O)ccc1-2 | 1.9
44 | CCc1cc(=O)oc2cc(C)cc(OC(=O)c3ccco3)c12 | 4.45
45 | CCc1nnc(NC(=O)c2c(C)nn(-c3ccccc3)c2Cl)s1 | 25.5
46 | Cc1nn(-c2ccccc2)c(Cl)c1C(=O)Nc1nnc(C2CCCC2)s1 | 38.7
47 | O=C(NCc1ccccc1)Nc1cccn(Cc2cccc(F)c2)c1=O | 5.8
48 | COC(=O)[C@@]1(Cc2ccccc2)C=C[C@@H](C)N1C(C)=O | -1.39

Row | SMILES | inhibition [%]
49 | CC(NC(=S)NCCN1CCOCC1)C12CC3CC(CC(C3)C1)C2 (centres undefined) | -0.91
50 | COC(=O)C1=C(C)N(Cc2ccccc2)C(=NCc2cc(OC)c(OC)c(OC)c2)N[C@H]1c1ccccc1 | -1.97
51 | COC(=O)C1=C(C)N(Cc2ccccc2)C(=NCc2ccccc2)N[C@H]1c1ccccc1 | 28.6
52 | CSc1ncccc1C(=O)NCc1ccc(C)cc1 | -4.41
53 | COC(=O)c1ccc(Cn2cc(C(F)(F)F)ccc2=O)cc1 | 38.8
54 | O=c1c([N+](=O)[O-])cc(C(F)(F)F)cn1Cc1c(Cl)cccc1Cl | 27.9
55 | Cc1c(S(=O)(=O)Nc2ccc(Br)cc2)c(=O)n(C)c(=O)n1C | 1.85
56 | C=C(C)c1cccc(C(C)(C)NC(=O)N(Cc2ccccc2)Cc2ccco2)c1 | 0.97
57 | Cc1c(CCC(=O)NCCCn2ccnc2)c(=O)oc2cc3occ(C(C)(C)C)c3cc12 | 19.4
58 | Cc1coc2c(C)c3oc(=O)c(CCC(=O)NCCCn4ccnc4)c(C)c3cc12 | 3.77
59 | CCc1cccc(NS(=O)(=O)c2ccc3c(c2)N(C)CCO3)c1 | 3.34
60 | CC1=C(C(=O)OCCC#N)C(c2cc3c(cc2Br)OCO3)NC(=O)N1 (centres undefined) | 0.64
61 | C=CCNC(=S)N/N=C(\C)c1cccc(NC(C)=O)c1 | -1.22
62 | C=CCNC(=S)N/N=C(\C)c1cccnc1 | -7.58
63 | CCCCCCCCCC(=O)N/N=C(\C)c1cccnc1 | 22.8
64 | CCCCCCCCC(=O)N/N=C(\C)c1cccnc1 | 7.1
65 | Cc1cc(C(=O)N2CCCC(N3CCN(c4cccc(C(F)(F)F)c4)CC3)C2)nn1C (centres undefined) | 5.35
66 | CC(Oc1ccc(Cl)cc1)C(=O)N(C)CC(=O)Nc1ccc(N2CCOCC2)cc1 (centres undefined) | -7.54
67 | COc1ccc(C(=O)N/N=C/c2ccc(OC)c(CN3CCCc4ccccc43)c2)cc1 | 8.38
68 | O=C(Oc1cccc(OC(=O)c2ccco2)c1)c1ccco1 | 14.2
69 | CC1=CC(C)(C)Nc2ccc(OC(=O)c3ccco3)cc21 | 4.65
70 | O=C(NCCCN1CCOCC1)Nc1ccc(Cc2ccc(NC(=O)NCCCN3CCOCC3)cc2)cc1 | -4.04
71 | O=C(O)c1cccnc1SCC(=O)N1CCCc2ccccc21 | -17
72 | COc1ccccc1N1CCN(C(=O)CNC(=O)c2ccc(Cl)cc2Cl)CC1 | 4.89

Row | SMILES | inhibition [%]
73 | CCn1c(/C=C/N(C)c2ccccc2)[n+](CC)c2ccc(Cl)cc21 | 0.68
74 | CC[n+]1c(/C=C/N(C)c2ccccc2)sc2ccc(Cl)cc21 | 0.95
75 | CCCC(C)NC(=O)c1c2c(nc3ccccc13)CCC2 (centres undefined) | -4.36
76 | O=C(Oc1cc2oc(=O)c3c(c2cc1Cl)CCCC3)c1cccs1 | 9.78
77 | Cc1cc(OC(=O)c2ccco2)c2c3c(c(=O)oc2c1)CCC3 | -2.68
78 | CN(C)c1c(N)c(=O)oc2ccccc12 | -9.33
79 | COc1ccc(-c2nc3ccc(C)cn3c2NCc2ccccc2)cc1SC1CCCCC1 | 5.05
80 | CCCCNc1c(-c2ccc(OC)c(SC3CCCCC3)c2)nc2ccc(Cl)cn12 | 8.29
81 | CN(CC(O)COCc1ccccc1F)C1CCCCC1 (centres undefined) | -0.04
82 | O=C(O/N=C\c1ccc(N2CCCCC2)c([N+](=O)[O-])c1)c1c(F)cccc1F | 2.52
83 | Cc1ccc(C(=O)O/N=C\c2ccc(N3CCOCC3)c([N+](=O)[O-])c2)cc1 | 0.26
84 | O=C(Cn1cnc([N+](=O)[O-])n1)c1ccccc1 | 0.7
85 | COc1ccc(Nc2cc(Nc3cccc(OC)c3)ncn2)cc1 | 0.6
86 | O=C(O)c1cccc(N/N=C/c2ccc(OC(F)(F)F)cc2)c1 | 4.3
87 | Cc1nc2scc(-c3ccc(Cl)cc3)c2c(=O)n1N | -5.38
88 | Cc1nc2scc(-c3ccc(C(C)C)cc3)c2c(=O)n1N | 6.8
89 | C1=Nc2ccccc2CN1c1ccccc1 | -10.9
90 | CCOc1ccc(N2C(=O)CCC2=O)cc1 | -7.32
91 | CCCc1cc(N2CCC(C(N)=O)CC2)nc(-c2ccccc2)n1 | 5.28
92 | COc1ccc(/C=N/n2c(N)nc3ccccc32)cc1OC | 4.73
93 | Nc1nc2ccccc2n1/N=C/c1cccnc1 | -4.9
94 | Cc1ccc(C(=O)Nc2nc(C(C)(C)C)cs2)s1 | 56.8
